Laboratory results taken from PubChem BioAssay (NCI).
This is part of a sample that, as a whole, favours compounds with a hit. Of some 83,000 tested, about 20% had one in any assay.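 96-well plates, one dose, 48 hours. Percent growth reported; active if below 10.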 A number with no mark means an inactive call. Activity calls are given as the source filed them.

Key:
Experiment in all cases: NCI-60 one-dose screen, 48 h (100 = growth as untreated, 0 = no growth, -100 = all killed)
RPMI-8226 leukemia = settings: 10 µM unless noted
OVCAR-8 ovarian = settings: 10 µM unless noted
OVCAR-5 ovarian = settings: 10 µM unless noted
OVCAR-4 ovarian = settings: 10 µM unless noted
SK-OV-3 ovarian = settings: 10 µM unless noted
OVCAR-3 ovarian = settings: 10 µM unless noted
HS 578T breast = settings: 10 µM unless noted
NCI/ADR-RES ovarian = settings: 10 µM unless noted
T-47D breast = settings: 10 µM unless noted
BT-549 breast = settings: 10 µM unless noted
MDA-MB-435 melanoma = settings: 10 µM unless noted
SW-620 colon = settings: 10 µM unless noted
MCF7 breast = settings: 10 µM
HCC-2998 colon = settings: 10 µM unless noted
KM12 colon = settings: 10 µM unless noted
HCT-116 colon = settings: 10 µM unless noted
IGROV1 ovarian = settings: 10 µM unless noted

Structure (SMILES) | growth (RPMI-8226 leukemia) | growth (OVCAR-8 ovarian) | growth (OVCAR-5 ovarian) | growth (OVCAR-4 ovarian) | growth (SK-OV-3 ovarian) [%] | growth (OVCAR-3 ovarian) | growth (HS 578T breast) | growth (NCI/ADR-RES ovarian) | growth (T-47D breast) | growth (BT-549 breast) | growth (MDA-MB-435 melanoma) | growth (SW-620 colon) | growth (MCF7 breast) | growth (HCC-2998 colon) | growth (KM12 colon) | growth (HCT-116 colon) | growth (IGROV1 ovarian)
N#C/C(=C\c1c(-c2ccccc2)[nH]c2ccccc12)C(=O)c1ccccc1 | -0.917% (active) | 46.9% | 70.5% | 68.9% | 57.4 | -7.05% (active) | 16% | 6.15% (active) | 39% | 61.5% | 10.8% | 19.9% | 19.4% | 60.1% | 28.2% |  | 
COc1ccc(-c2cn3c(C(=O)Nc4ccccc4Cl)c(-c4ccccc4)c4c3n2CCCC4)cc1 | 68.5% | 83.6% | 79.8% | 74.6% | 86.4 | 84.1% | 114% | 81.7% | 78.9% | 86.4% | 80% | 82.5% |  |  | 82.8% | 73.2% | 
CC(=O)c1ccc2oc(=O)n(Cc3ccc(C#N)cc3)c(=O)c2c1 | 106% | 103% | 103% | 96.3% | 119 | 117% | 103% | 110% |  | 102% | 99.3% | 100% |  | 102% | 102% | 110% | 108%
COc1ccc(C2NCCc3c2[nH]c2ccccc32)cc1CN1CCN(c2ccc(F)cc2)CC1 (configuration not stated) | -10% (active) | 24.6% | 64.8% | 65.3% | 88.8 | 66.8% | 92.2% | 54.7% | 54.6% | 69.7% | 38.2% | 29.6% | 33.9% | 17.9% | 40.4% | 41.6% | 
COc1cccc(C(=O)Cn2cc(/C=C(\C#N)S(=O)(=O)c3ccccc3)c3ccccc32)c1 | 72.2% | 89.3% | 47.9% | 95.6% | 85 | 103% | 106% | 90.6% | 91.6% | 103% | 113% | 95.5% | 94.5% | 91% | 107% | 83.9% | 
CCOc1ccc2nc(C)cc(Nc3ccc(Br)cc3)c2c1 | 82.6% | 97.9% | 97.7% | 82.2% | 101 | 107% | 117% | 95.4% | 97.1% | 108% | 110% | 94.8% | 76.6% | 117% | 108% | 80.4% | 
O=C(c1nc2ccccc2[nH]1)C1C(c2ccc(F)cc2)C2CC3CCCCC3N2[C@@]12C(=O)Nc1ccc(Cl)cc12 (some centres not stated) | 13.9% | 61.2% | 61.8% | 31.5% |  | 50.1% | 69.2% | 51% | 37.4% | 77.4% | 42.4% | 41% | 21.4% | 43% | 43.9% | 28% | 42.8%
CCOC(=O)c1cc2c(n1Cc1cccc(OC)c1)-c1oncc1CCC2 | 19.1% | 33.4% | 72.8% | 54.3% | 20.7 | -8.41% (active) | 6.59% (active) | 12.2% |  | 42.4% | -13.4% (active) | 23.6% | 14.1% | 51.6% | 27.1% | 25.2% | 7.29% (active)
O=C(/C=C/c1ccc(C(F)(F)F)cc1)c1ccc(Nc2nc(NCCO)nc(N3CCOCC3)n2)cc1 | 2.35% (active) | 28.5% | 68.6% | 22.8% |  | -31.9% (active) | 78.1% | 74.7% | 32.7% | 61% | 22.1% | -6.72% (active) | 3.91% (active) | 63.9% | -32.2% (active) | -28.3% (active) | 25.4%
Cc1ccc(N=NC2C(=O)N(c3ccc(Cl)cc3)N(c3ccc(Cl)cc3)C2=O)cc1 | 78.1% | 98.2% | 99.8% | 102% |  | 93.3% | 102% | 98.9% | 83.2% | 95.2% | 103% | 96.4% | 85.5% | 109% | 90.3% | 97.2% | 95.8%
Fc1cccc(COc2ccc(Nc3ncnc4onc(-c5ccccc5)c34)cc2)c1 | 12.5% | 29.2% | 9.86% (active) | 43.3% |  | 0.458% (active) | -16.7% (active) | 46.5% | 45.4% | 12.8% | -54.7% (active) | 19.8% | 14% | 9.52% (active) | 9.57% (active) | 8.15% (active) | 24.5%
Cc1ccc(C(=O)c2oc3ccc4c(C)cc(=O)oc4c3c2C)cc1 | 0.992% (active) | 8.23% (active) | 66% | 33.9% | 46.9 | 28.7% | 86.5% | 29.5% | 14.8% | 40.8% | 29.7% | 23.2% | 9.99% (active) |  | 17.8% | 21.7% | 
Nc1ccc(-c2nn3c(CCC(=O)c4nc5ncccc5[nH]4)nnc3s2)c(O)c1 | 101% | 98.2% | 95% | 98% | 91.4 | 100% | 74% | 93.8% |  |  | 97.2% | 90.1% | 84.7% | 69.4% | 98.5% | 86.7% | 70.9%
O=C(c1ccccc1)N(CCc1ccc(Cl)cc1)C(=S)N(C(=O)c1ccccc1)c1ccccc1 | -27% (active) | 106% | 106% | 96.6% | 120 | 104% | 108% | 109% |  |  | 96.8% | 80.3% | 35.7% | 105% | 56.5% | 69.6% | 116%
NNC(=O)CNC(=O)Nc1n[nH]c(=S)s1 | 93% | 104% | 97.6% | 117% | 99.8 | 108% | 90.9% | 104% |  | 116% | 110% | 102% |  | 106% | 100% | 94.1% | 102%
O=C1/C(=C\c2ccc[nH]2)c2ccccc2N1c1ccccc1 | 94.4% | 102% | 87.9% | 67.7% |  | 112% | 92.3% | 90.2% | 64.9% | 78.9% | 108% | 97% | 19.5% | 93.6% | 95.7% | 95.1% | 84.5%
O=c1c(-c2nc3ccccc3[nH]2)cc2ccccc2n1Cc1cn(Cc2ccc(F)cc2)nn1 | 16.7% | 28.5% | -20.5% (active) | 43.5% |  | 3.02% (active) | -6.42% (active) | 31.7% | 42.3% | 22.4% | -37% (active) | 22.1% | 14.5% | -14.5% (active) | 9.74% (active) | -13.5% (active) | 9.95% (active)
COc1cc2nc(NC3CCCC3)nc(NC3CCN(C(C)C)CC3)c2cc1OC | -10.7% (active) | 89.7% | 107% | 69% |  | 89.4% | 79.6% | 101% | 17.4% | 76.7% | -34.3% (active) | 59.2% | 39.8% | 29.6% | 79.2% | 66.5% | 82%
COc1cc(C2CC(c3ccc(Nc4nc(NCCO)nc(N5CCOCC5)n4)cc3)=NN2c2cc(Cl)cc(Cl)c2)cc(OC)c1OC (configuration not stated) | 33.4% | 48.8% | 74.4% | 57.2% |  | 56.9% | 22.6% | 48.8% | 41.4% | 75.3% | 49.6% | 81.6% | 15.3% | 63.4% | 37.6% | 33.1% | 55%
NCCOc1ncccc1/C=C1\c2ccccc2-c2ccc(F)cc21 | -14.6% (active) | 14.9% | 32.1% | 43.3% |  | 36.7% | 44.2% | 29.9% | 21.2% | 82.4% | 60.7% | 14.7% | 14.9% | 18.3% | 8.88% (active) | 15% | 26.1%
NCCOc1ncccc1/C=C1\c2ccccc2-c2ccc([N+](=O)[O-])cc21 | -21.5% (active) | -13% (active) | -72.8% (active) | -69.2% (active) |  | -77.7% (active) | -5.23% (active) | -45.4% (active) | -30.4% (active) | -17.2% (active) | -70.5% (active) | -50.3% (active) | -42% (active) | -82.2% (active) | -51.5% (active) | -74.6% (active) | -80.2% (active)
COc1cc(/C=C2\CN(C)C/C(=C\c3cc(CN4CCOCC4)c(O)c(OC)c3)C2=O)cc(CN2CCOCC2)c1O | 47.7% | 20.1% | 88.7% | 58.9% |  | 22.2% | 83.1% | 94.7% | 84.5% | 94% | 29.2% | 48% | 19.5% | 91% | 37.4% | 21.1% | 57.8%
CS(=O)(=O)Nc1ccc(C(=O)NC(C(=O)NO)c2ccc(-c3cccc(F)c3)cc2)cc1 (configuration not stated) | 82.8% | 97.3% | 31.6% | 70.9% |  | 64.7% | 73% | 66.6% | 82.4% | 94.1% | 54.5% | 51.2% | 66.7% | 62.6% | 58.2% | 39.1% | 39.6%
COC(=O)/C(CCC=C(C)C)=C1\[C@@H](OC(C)=O)C[C@@]2(C)[C@H]1C[C@@H](O)[C@H]1[C@@]3(C)CC[C@H](NCc4ccccc4)[C@@H](C)[C@@H]3CC[C@@]12C | 16.9% | 76.1% | 88.7% | 61.2% |  | 69.6% | 67.3% | 64.6% | 62.3% | 76.2% | 75.7% | 63.5% | 49.5% | 72.8% | 72.9% | 20.2% | 70.3%
O=Cc1cc2ccccc2nc1Nc1nccs1 | 64% | 47.6% | 85.6% | 75.8% |  | 55.2% | 91.9% | 77% | 77.5% | 88.9% | 81.4% | 27.5% | 13.2% | 87.6% | 56.2% | 54.3% | 42.6%
